# Calls of active or inactive are those of the source. No stated cut-off is given here; in the data, active means inhibition above about 36%; inactive means the rest.
# Tested on: transactivating tegument protein VP16 (Human herpesvirus 1)
# Assay: compounds suppressing VP16-driven luciferase signal – cell-based, luminescence, single concentration, counter-screen for SRC2 inhibitor project (AID 652007)
# Settings: cell-based VP16 transactivation luciferase reporter, at 8.9 µM, stronger effect = higher value
row,SMILES,inhibition
1,COc1ccc(N2CCN(C(=O)CCCCCn3c(=S)[nH]c4ccc(N5CCOCC5)cc4c3=O)CC2)cc1,-3.27% (inactive)
2,CCCCN(CCCNC(=S)NCCCc1cnc[nH]1)c1ccc(Br)cn1,-7.99% (inactive)
3,CCOc1ccc(NC(=S)C(C#N)=C2N(C)c3ccccc3N2C)cc1,-4.65% (inactive)
4,CCOC(=O)C1(Cc2ccccc2)CCN(Cc2ccnc3ccccc23)CC1,-2.44% (inactive)
5,CCOc1ccc(-c2nc(CSCC(=O)NC3CCN(Cc4ccccc4)CC3)c(C)o2)cc1,8.65% (inactive)
6,Cc1cccc(C)c1Nc1nnc(SC(C)C(=O)Nc2c(C)n(C)n(-c3ccccc3)c2=O)s1 (stereo not given),-15.1% (inactive)
7,O=C(CSCc1ccc(C(=O)O)cc1)Nc1ccccc1,-18.8% (inactive)
8,CC1CCc2c(sc3nc(CSc4ncn[nH]4)[nH]c(=O)c23)C1 (stereo not given),33% (inactive)
9,COc1cc(OC)cc(C(=O)NCC2CCN(C(=O)C(=O)c3cccs3)CC2)c1,18.9% (inactive)
10,FC(F)(F)c1cnc(NNC(=S)Nc2ccccc2)c(Cl)c1,10.3% (inactive)
11,Cc1ccc(C(=O)c2cnc3ccccc3c2-c2ccccc2)cc1,-3.52% (inactive)
12,Cc1nc(-c2ccc(NC(=O)c3ccco3)cc2)cs1,18.9% (inactive)
13,CC(=O)c1cccc(NC(=O)Nc2ccc(C(=O)N3CCOCC3)cc2)c1,-8.69% (inactive)
14,COc1ccccc1/C=C/C1(C(=O)NC2CCCC2)CC(=O)N1c1ccc(F)cc1 (stereo not given),19.7% (inactive)
15,COc1cccc(/C=N/NC(=O)c2cc(-c3ccccn3)nc3ccccc23)c1O,9.38% (inactive)
16,Cn1cc(S(=O)(=O)Nc2ccc3c(c2)OCCO3)cn1,-16% (inactive)
17,Brc1cccc(-c2cnc3n2CCCCC3)c1,12.6% (inactive)
18,CCOC(=O)Cn1c(=O)c2c(nc(N3CCCCC3)n2Cc2ccccc2)n(C)c1=O,-5.76% (inactive)
19,COc1cccc(CNC(=O)C2CCN(S(=O)(=O)c3ccc(F)cc3)CC2)c1,16.3% (inactive)
20,Oc1cc2ccccc2cc1-c1nnc2n1-c1ccccc1SC2,5.09% (inactive)

row,SMILES,inhibition
1,Cc1c(CCC(=O)NCCCC(=O)O)c(=O)oc2cc3oc4c(c3cc12)CCCC4,47.5% (active)
2,COc1ccc(S(=O)(=O)Nc2ccc(C)cn2)cc1,-11.7% (inactive)
3,C(=N\Nc1nc2ccccc2s1)/c1ccccn1,49.5% (active)
4,COc1cccc(/C=C2/SC(=S)N(CCCC(=O)Nc3ccc(O)cc3)C2=O)c1,51.1% (active)
5,Oc1cccc(C(Nc2nccs2)c2ccc3cccnc3c2O)c1 (stereo not given),-15.2% (inactive)
6,Cc1ccc(CC2C(=O)N(c3cc(C)ccc3C)C(=O)C2C)cc1 (stereo not given),0.03% (inactive)
7,CCN(C(=O)C1CCCN(c2nnc(-n3cccc3)s2)C1)c1ccccc1C (stereo not given),11.5% (inactive)
8,Nc1nonc1-n1nnc(C(=O)N/N=C/c2ccccc2Br)c1CN1CCCC1,-7.5% (inactive)
9,CCOc1cc(/C=C2/NC(=O)N(Cc3ccccc3F)C2=O)ccc1O,4.78% (inactive)
10,CCCCCCC(=O)N(O)C1CC(=O)N(c2ccc(C)cc2)C1=O (stereo not given),9.6% (inactive)
11,CC(=O)NCCOc1nc(N2CCCCC2)nc(N2CCCCC2)n1,0.94% (inactive)
12,Cc1cccc(C(=O)O/N=C(\N)c2ccccn2)c1,-73.6% (inactive)
13,COc1cc(Cn2c3ccc(NC(=O)CC(C)c4ccccc4)cc3c(=O)n2C)ccc1F (stereo not given),-0.16% (inactive)
14,Cc1c(CCC(=O)N2CCC[C@H]2C(=O)O)c(=O)oc2c(C)c3oc4c(c3cc12)CCCC4,39% (active)
15,COC(=O)COc1ccc(S(=O)(=O)Nc2ccc3c(c2)OCCO3)cc1C,-11.5% (inactive)
16,N=c1c2c3c(sc2ncn1N)CCCCC3,2.99% (inactive)
17,O=C(Nc1ccc2nc3n(c(=O)c2c1)CCCCC3)c1cc([N+](=O)[O-])ccc1F,32.1% (inactive)
18,CC(c1nccs1)N(C)C(=O)CCc1nnc(-c2ccc(-c3ccccc3)cc2)o1 (stereo not given),-11% (inactive)
19,O=C(Cc1ccc([N+](=O)[O-])cc1)Nc1cccc(C(=O)N2CCCCC2)c1,13.5% (inactive)
20,NC(=O)c1cc(C(=O)c2ccc(Cl)cc2Cl)c[nH]1,-19.8% (inactive)

# Reference: PubChem BioAssay
